{"source": "ChEMBL document CHEMBL3988442", "about": "“University of Dundee, Small-Polar-MMV Screening Library” (2021)", "data": [{"system": "Trypanosoma cruzi", "assay": "Trypanosoma cruzi phosphomannomutase and mannose-1-phosphate guanylyltransferase assay", "assay_type": "functional", "set-up": "scale not given: direction of the effect not stated beside the values", "conditions": "10 µM", "units": {"Percent Effect": "%"}, "values": [{"smiles": "COCC1CC2(CCN(C(=O)c3cccn3C)CC2)CN1C(C)C", "note": "(stereo not drawn)", "Percent Effect": 1.37}, {"smiles": "CCN(Cc1cccc(Cl)c1)Cn1nc(C)c2c(C)onc2c1=O", "Percent Effect": -3.68}, {"smiles": "CC(C)c1nc(CC(=O)Nc2nc(CN3CCCCCC3)cs2)cs1", "Percent Effect": 13.8}, {"smiles": "COc1cccc(CN(C)S(=O)(=O)N2CCOCC2)c1", "Percent Effect": 2.63}, {"smiles": "Cc1nn(C)c(N(C)C)c1CNCc1cccc(OCCN(C)C)c1", "Percent Effect": -8.08}, {"smiles": "Cc1ccc(CNC(=O)CCSCc2csc(C)n2)cn1", "Percent Effect": 1.42}, {"smiles": "CCO[C@@H]1CC[C@H]2[C@H]1OCCN2C(=O)C1CCOCC1", "Percent Effect": 3.32}, {"smiles": "CCC1CCCCN1C(=O)c1ccc2[nH]nnc2c1", "note": "(stereo not drawn)", "Percent Effect": -1.17}, {"smiles": "FC(F)(F)C1CCCn2c(CNCc3ccsc3)nnc21", "note": "(stereo not drawn)", "Percent Effect": 2.63}, {"smiles": "CCC1(CC)Cc2ccccc2-c2nc(NCCO)[nH]c(=O)c21", "Percent Effect": -2.63}, {"smiles": "Cc1nc(C)n(CC2CCCCN2CCC(=O)Nc2cc(C)on2)n1", "note": "(stereo not drawn)", "Percent Effect": -1.13}, {"smiles": "Cc1nc(C)n(CC2CN(CC(=O)Nc3nccs3)CCO2)n1", "note": "(stereo not drawn)", "Percent Effect": 3.98}, {"smiles": "CC(NC(=O)NCCOc1ccc(F)c(F)c1)c1nncn1C", "note": "(stereo not drawn)", "Percent Effect": 7.15}, {"smiles": "COCCNc1nc(C2CCCC2)nc2c1CCNCC2", "Percent Effect": 4.83}, {"smiles": "Cc1ccc(CNS(=O)(=O)CC2=NC(=O)n3cccc3C2=O)cc1", "Percent Effect": -1.77}, {"smiles": "CCS(=O)(=O)N(C)C(=O)c1cc(C)n(-c2cccc(OC)c2)c1C", "Percent Effect": 3.68}, {"smiles": "Cn1ncc2c(=O)[nH]c(CN(Cc3ccco3)C3CCCC3)nc21", "Percent Effect": 2.81}, {"smiles": "O=C(CS(=O)(=O)CC1CCCCC1)NC1CCCCNC1=O", "note": "(stereo not drawn)", "Percent Effect": 4.49}, {"smiles": "CC(N(C)Cc1nc2c(cnn2C)c(=O)[nH]1)C(C)(C)C", "note": "(stereo not drawn)", "Percent Effect": -10.1}, {"smiles": "CC(C)c1nc(C2CCCN2C(=O)c2nccnc2N)no1", "note": "(stereo not drawn)", "Percent Effect": 4.18}, {"smiles": "O=C1CC(N(C(=O)c2ccc3c(c2)CCC3)C2CC2)C(=O)N1", "note": "(stereo not drawn)", "Percent Effect": -8.21}, {"smiles": "CCn1cnnc1CNC(=O)N1CCC(Cc2cccnc2)CC1", "Percent Effect": -4.41}, {"smiles": "CC(NC(=O)NCc1cccc(N2CCCC2=O)c1)c1ccccc1", "note": "(stereo not drawn)", "Percent Effect": 3.23}, {"smiles": "O=C1N(c2ccc(F)cc2)Cc2nc(=O)n(Cc3cccc(Cl)c3)n21", "Percent Effect": -5.11}, {"smiles": "Cc1noc2nc(C3CCN(Cc4cccnc4)CC3)cc(C(F)F)c12", "Percent Effect": -6.32}, {"smiles": "CCOc1cccc(C(=O)NCCC(=O)Nc2ccncc2)c1", "Percent Effect": -2.43}, {"smiles": "O=S(=O)(Cc1ccccc1F)NCCN1CCOCC1", "Percent Effect": -3.02}, {"smiles": "O=C(NCCc1ccccc1)C1CCC(Cn2cnnn2)CC1", "note": "(stereo not drawn)", "Percent Effect": -1.77}, {"smiles": "CC(C)c1nnc2n1CCN(Cc1csc(CC(=O)N(C)C)n1)C2", "Percent Effect": -4.7}, {"smiles": "Cc1cc(C)n(CC2CCCN2C(=O)CCc2cscn2)n1", "note": "(stereo not drawn)", "Percent Effect": 8.08}, {"smiles": "CC(=O)N1CCC(C(=O)N(C)[C@@H]2CCC[C@@H](N3CCCC3)[C@@H]2O)CC1", "Percent Effect": 6.13}, {"smiles": "N#Cc1ccc(OCCCN2CCc3cncnc3C2)cc1", "Percent Effect": -3.68}, {"smiles": "Cc1cnn(CCNCC(=O)NCCOc2ccccc2)c1", "Percent Effect": -5.88}, {"smiles": "CC(CCN1CCn2nc(CNC(=O)N(C)C)cc2C1)c1ccccc1", "note": "(stereo not drawn)", "Percent Effect": 4.25}, {"smiles": "COc1ccc(CN(C)Cc2nc3c(cnn3C)c(=O)[nH]2)cc1OC", "Percent Effect": -3.18}, {"smiles": "CCOC(=O)C1CCCN(c2ccc(-c3nc(C)no3)cn2)C1", "note": "(stereo not drawn)", "Percent Effect": 5.36}, {"smiles": "CC1Cc2ccccc2N1Cc1occc1C(=O)OCC(N)=O", "note": "(stereo not drawn)", "Percent Effect": 4.56}, {"smiles": "CC(C)Oc1ccccc1CNC(=O)N1CCC(n2cncn2)CC1", "Percent Effect": 3.79}, {"smiles": "COCC(O)CN(C)C(=O)NC1CCN(Cc2ccccn2)CC1", "note": "(stereo not drawn)", "Percent Effect": 4.31}]}, {"biological_target": "T1, Arginase-2, mitochondrial (Homo sapiens) (UniProt P78540)", "T1 sequence (whole entry)": "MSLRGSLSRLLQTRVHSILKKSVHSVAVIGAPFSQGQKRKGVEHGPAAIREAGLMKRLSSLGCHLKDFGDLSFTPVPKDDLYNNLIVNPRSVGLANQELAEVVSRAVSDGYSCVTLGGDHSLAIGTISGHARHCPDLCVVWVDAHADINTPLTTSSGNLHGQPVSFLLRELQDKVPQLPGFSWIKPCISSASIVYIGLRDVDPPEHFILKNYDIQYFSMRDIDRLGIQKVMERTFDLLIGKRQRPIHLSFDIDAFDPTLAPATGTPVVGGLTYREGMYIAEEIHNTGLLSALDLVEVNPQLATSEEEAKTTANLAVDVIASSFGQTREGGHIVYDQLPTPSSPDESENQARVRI", "assay": "in vitro enzyme assay to detect the production of urea directly proportional to the activity of Arginase II", "assay_type": "functional", "set-up": "scale not given: in the data most compounds retested in dose-response had high values", "conditions": "33.3 µM", "units": {"Percent Effect": "%"}, "values": [{"smiles": "COCC1CC2(CCN(C(=O)c3cccn3C)CC2)CN1C(C)C", "note": "(stereo not drawn)", "Percent Effect": -1.67}, {"smiles": "CCN(Cc1cccc(Cl)c1)Cn1nc(C)c2c(C)onc2c1=O", "Percent Effect": -0.802}, {"smiles": "CC(C)c1nc(CC(=O)Nc2nc(CN3CCCCCC3)cs2)cs1", "Percent Effect": -4.84}, {"smiles": "COc1cccc(CN(C)S(=O)(=O)N2CCOCC2)c1", "Percent Effect": -10.7}, {"smiles": "Cc1nn(C)c(N(C)C)c1CNCc1cccc(OCCN(C)C)c1", "Percent Effect": -4.98}, {"smiles": "Cc1ccc(CNC(=O)CCSCc2csc(C)n2)cn1", "Percent Effect": 4.18}, {"smiles": "CCO[C@@H]1CC[C@H]2[C@H]1OCCN2C(=O)C1CCOCC1", "Percent Effect": 3.33}, {"smiles": "CCC1CCCCN1C(=O)c1ccc2[nH]nnc2c1", "note": "(stereo not drawn)", "Percent Effect": 3.33}, {"smiles": "FC(F)(F)C1CCCn2c(CNCc3ccsc3)nnc21", "note": "(stereo not drawn)", "Percent Effect": 1.56}, {"smiles": "CCC1(CC)Cc2ccccc2-c2nc(NCCO)[nH]c(=O)c21", "Percent Effect": 3.55}, {"smiles": "Cc1nc(C)n(CC2CCCCN2CCC(=O)Nc2cc(C)on2)n1", "note": "(stereo not drawn)", "Percent Effect": -0.645}, {"smiles": "Cc1nc(C)n(CC2CN(CC(=O)Nc3nccs3)CCO2)n1", "note": "(stereo not drawn)", "Percent Effect": 10.6}, {"smiles": "CC(NC(=O)NCCOc1ccc(F)c(F)c1)c1nncn1C", "note": "(stereo not drawn)", "Percent Effect": 2.74}, {"smiles": "COCCNc1nc(C2CCCC2)nc2c1CCNCC2", "Percent Effect": 1.91}, {"smiles": "Cc1ccc(CNS(=O)(=O)CC2=NC(=O)n3cccc3C2=O)cc1", "Percent Effect": -4.4}, {"smiles": "CCS(=O)(=O)N(C)C(=O)c1cc(C)n(-c2cccc(OC)c2)c1C", "Percent Effect": -5.32}, {"smiles": "Cn1ncc2c(=O)[nH]c(CN(Cc3ccco3)C3CCCC3)nc21", "Percent Effect": -1.42}, {"smiles": "O=C(CS(=O)(=O)CC1CCCCC1)NC1CCCCNC1=O", "note": "(stereo not drawn)", "Percent Effect": -6.05}, {"smiles": "CC(N(C)Cc1nc2c(cnn2C)c(=O)[nH]1)C(C)(C)C", "note": "(stereo not drawn)", "Percent Effect": 2.03}, {"smiles": "CC(C)c1nc(C2CCCN2C(=O)c2nccnc2N)no1", "note": "(stereo not drawn)", "Percent Effect": -4.99}, {"smiles": "O=C1CC(N(C(=O)c2ccc3c(c2)CCC3)C2CC2)C(=O)N1", "note": "(stereo not drawn)", "Percent Effect": 4.18}, {"smiles": "CCn1cnnc1CNC(=O)N1CCC(Cc2cccnc2)CC1", "Percent Effect": 1.47}, {"smiles": "CC(NC(=O)NCc1cccc(N2CCCC2=O)c1)c1ccccc1", "note": "(stereo not drawn)", "Percent Effect": -10.7}, {"smiles": "O=C1N(c2ccc(F)cc2)Cc2nc(=O)n(Cc3cccc(Cl)c3)n21", "Percent Effect": -3.35}, {"smiles": "Cc1noc2nc(C3CCN(Cc4cccnc4)CC3)cc(C(F)F)c12", "Percent Effect": -1.16}, {"smiles": "CCOc1cccc(C(=O)NCCC(=O)Nc2ccncc2)c1", "Percent Effect": 8.28}, {"smiles": "O=S(=O)(Cc1ccccc1F)NCCN1CCOCC1", "Percent Effect": -1.04}, {"smiles": "O=C(NCCc1ccccc1)C1CCC(Cn2cnnn2)CC1", "note": "(stereo not drawn)", "Percent Effect": -4.4}, {"smiles": "CC(C)c1nnc2n1CCN(Cc1csc(CC(=O)N(C)C)n1)C2", "Percent Effect": -4.6}, {"smiles": "Cc1cc(C)n(CC2CCCN2C(=O)CCc2cscn2)n1", "note": "(stereo not drawn)", "Percent Effect": 1.92}, {"smiles": "CC(=O)N1CCC(C(=O)N(C)[C@@H]2CCC[C@@H](N3CCCC3)[C@@H]2O)CC1", "Percent Effect": -2.09}, {"smiles": "N#Cc1ccc(OCCCN2CCc3cncnc3C2)cc1", "Percent Effect": -3.04}, {"smiles": "Cc1cnn(CCNCC(=O)NCCOc2ccccc2)c1", "Percent Effect": 0.719}, {"smiles": "CC(CCN1CCn2nc(CNC(=O)N(C)C)cc2C1)c1ccccc1", "note": "(stereo not drawn)", "Percent Effect": 8.1}, {"smiles": "COc1ccc(CN(C)Cc2nc3c(cnn3C)c(=O)[nH]2)cc1OC", "Percent Effect": 2.8}, {"smiles": "CCOC(=O)C1CCCN(c2ccc(-c3nc(C)no3)cn2)C1", "note": "(stereo not drawn)", "Percent Effect": 6.25}, {"smiles": "CC1Cc2ccccc2N1Cc1occc1C(=O)OCC(N)=O", "note": "(stereo not drawn)", "Percent Effect": -3.99}, {"smiles": "CC(C)Oc1ccccc1CNC(=O)N1CCC(n2cncn2)CC1", "Percent Effect": -2.37}, {"smiles": "COCC(O)CN(C)C(=O)NC1CCN(Cc2ccccn2)CC1", "note": "(stereo not drawn)", "Percent Effect": -2.85}]}]}
